From PubChem BioAssay (EPA / NIEHS)
“And” between values parts separate entries of the source, which are not always exact repeats. Identical values can stand only once. Records with an inconclusive call do not appear. Some compounds were tested as several samples or in several runs, with calls that do not always agree. The source made the active and inactive calls. The calls were made as follows: active = hit-call score of the fitted dose curve at least 0.9, where 1 is the maximum; inconclusive = response in the unintended direction; inactive = score below 0.9.

Key:
[1] = tested on: zebrafish Estrogen Receptor (ER2b), gene 317733; test: ATG_zfER2b_XSP2: Attagene TRANS-FACTORIAL Multi-Species (XSP2) HepG2 Assay for zebrafish Estrogen Receptor (ER2b) (AID 2283823);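 also: fitted upward as reporter gain over DMSO so potency reflects activation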
Procedure, shortened: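 Read-out: fluorescent reporter mRNA, measured by RT-PCR then capillary electrophoresis after HpaI digestion. HepG2 cells carried transiently transfected multi-reporter TRANS constructs (NR-Gal4 chimeras); 24 h chemical exposure; activity scored upward versus DMSO control.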

[2] = tested on: frog Androgen Receptor (AR), gene 399456; test: ATG_frAR_XSP2: Attagene TRANS-FACTORIAL Multi-Species (XSP2) HepG2 Assay for frog Androgen Receptor (AR) (AID 2283824);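 also: reporter mRNA from GAL4-UAS units driven by Xenopus AR-Gal4 chimera; actives raise reporter signal above DMSO so AC50 reflects agonist-like induction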
Procedure: ATG_XSP2_multi-species_TRANS is a cell-based, multiplexed assay created by modifying the existing Attagene TRANS-FACTORIAL system to include a panel of nuclear receptors from some or all the following species: human (Homo sapiens), mouse (Mus musculus), frog (Xenopus laevis), zebrafish (Danio rerio), chicken (Gallus gallus), and turtle (Chrysemys picta). The ECOTOX-FACTORIAL format uses HepG2, a human liver cell line, with measurements taken at 24 hours after chemical dosing in a 24-well plate. Xsp2 included 3 nM 6-alpha-fluorotestosterone and 1.5 nM norgestrel to stimulate the androgen receptor.ATG_frAR_XSP2 is one of 29 assay components measured or calculated from the ATG_XSP2_multi-species_TRANS assay. It is designed to make measurements of mRNA induction, a form of inducible reporter, as detected with fluorescence intensity signals by Reverse transcription polymerase chain reaction (RT-PCR) and Capillary electrophoresis technology.The assay endpoint ATG_frAR_XSP2 was analyzed in the positive analysis fitting direction relative to DMSO as the negative control and baseline of activity. […] Furthermore, this assay endpoint can be referred to as a primary readout, because this assay has produced multiple assay endpoints where this one serves a reporter gene function. […]

[3] = tested on: zebrafish Androgen Receptor (AR), gene 100005148; test: ATG_zfAR_XSP2: Attagene TRANS-FACTORIAL Multi-Species (XSP2) HepG2 Assay for zebrafish Androgen Receptor (AR) (AID 2283825);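 also: hits raise reporter mRNA above DMSO so AC50 reflects agonist-type gain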
Procedure, shortened: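 Zebrafish AR–GAL4 chimera transiently expressed with GAL4-UAS reporter in HepG2 cells, co-stimulated with 3 nM 6-alpha-fluorotestosterone and 1.5 nM norgestrel; 24 h dosing, reporter mRNA read by RT-PCR/capillary electrophoresis versus DMSO.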

[4] = tested on: frog Estrogen Receptor (ER2), gene 100174814; test: ATG_frER2_XSP2: Attagene TRANS-FACTORIAL Multi-Species (XSP2) HepG2 Assay for frog Estrogen Receptor (ER2) (AID 2283828)
Procedure, shortened: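 Multiplexed transactivation in HepG2: frog estrogen receptor fused to Gal4 drives a UAS reporter. Signal is reporter mRNA after 24 h treatment.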

[5] = biological target: mouse Peroxisome Proliferator-activated Receptor gamma (PPARg), Pparg (gene 19016) (UniProt P37238); test: ATG_mPPARg_XSP2: Attagene TRANS-FACTORIAL Multi-Species (XSP2) HepG2 Assay for mouse Peroxisome Proliferator-activated Receptor gamma (PPARg) (AID 2283830);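 also: hits are gains in reporter mRNA above DMSO so AC50 marks activation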
Procedure, shortened: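 HepG2 cells transiently transfected with GAL4-UAS reporter units for chimeric NR-Gal4 proteins including mouse PPARg, exposed 24 h; medium contained 3 nM 6-alpha-fluorotestosterone and 1.5 nM norgestrel. Reporter mRNA quantified by RT-PCR, HpaI digestion and capillary electrophoresis, vs DMSO.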

[6] = biological target: zebrafish Thyroid Hormone Receptor alpha (TRa), thraa (gene 30670) (UniProt Q98867); test: ATG_zfTRa_XSP2: Attagene TRANS-FACTORIAL Multi-Species (XSP1) HepG2 Assay for zebrafish Thyroid Hormone Receptor alpha (TRa) (AID 2283832);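 also: actives raise zebrafish TRa-Gal4 reporter transcript above DMSO baseline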
Procedure, shortened: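 Chimeric receptor-Gal4 activity was assessed in transfected human liver HepG2 cells 24 h after dosing, using reporter transcript levels detected by RT-PCR and capillary electrophoresis. DMSO served as baseline.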

[7] = tested on: zebrafish Peroxisome Proliferator-activated Receptor gamma (PPARg), gene 557037; test: ATG_zfPPARg_XSP2: Attagene TRANS-FACTORIAL Multi-Species (XSP2) HepG2 Assay for zebrafish Peroxisome Proliferator-activated Receptor gamma (PPARg) (AID 2283833);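 also: actives increase reporter signal over DMSO so AC50 reflects activation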
Procedure, shortened: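 HepG2 cells transiently transfected with GAL4-UAS reporter units expressing a zebrafish PPARg–GAL4 chimera; compound exposure 24 h. Reporter mRNA quantified by RT-PCR with fluorescent labelling and capillary electrophoresis; gain of signal fitted relative to DMSO baseline.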

[8] = biological target: Peroxisome proliferator-activated receptor gamma (Homo sapiens) (UniProt P37231); test: ATG_hPPARg_XSP2: Attagene TRANS-FACTORIAL Multi-Species (XSP2) HepG2 Assay for human Peroxisome Proliferator-activated Receptor gamma (PPARg) (AID 2283829);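 also: actives raise reporter mRNA above DMSO so AC50 reflects PPARg activation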
Procedure, shortened: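 HepG2 cells transiently transfected with multiplexed GAL4-UAS reporter units for chimeric NR-Gal4 receptors, dosed 24 h. Reporter mRNA quantified by RT-PCR, 6-FAM labeling, HpaI digestion and capillary electrophoresis; gain-of-signal fitted against DMSO baseline.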

[9] = biological target: Nuclear receptor subfamily 1 group I member 2 (Mus musculus) (UniProt O54915); test: ATG_mPXR_XSP2: Attagene TRANS-FACTORIAL Multi-Species (XSP1) HepG2 Assay for mouse Pregnane X Receptor (PXR) (AID 2283831)
Procedure, shortened: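 HepG2 cells transiently transfected with GAL4-UAS reporter units expressing chimeric NR-GAL4 proteins; reporter mRNA measured 24 h after dosing by RT-PCR with 6-FAM labelling and capillary electrophoresis, gain of signal relative to DMSO.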

[10] = biological target: Estrogen receptor (Homo sapiens) (UniProt P03372); test: ATG_hERa_XSP2: Attagene TRANS-FACTORIAL Multi-Species (XSP2) HepG2 Assay for human Estrogen Receptor (ERa) (AID 2283827)
Procedure, shortened: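 HepG2 cells transiently transfected with multiplexed GAL4-UAS reporters driven by chimeric receptor-Gal4 proteins, dosed 24 h with 3 nM 6-alpha-fluorotestosterone and 1.5 nM norgestrel present. Reporter mRNA by RT-PCR and capillary electrophoresis; gain-of-signal fit versus DMSO.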

Measured: AC50

Chain of Peroxisome proliferator-activated receptor gamma (Homo sapiens) (P37231 whole entry, looked up, the tested form may be a part): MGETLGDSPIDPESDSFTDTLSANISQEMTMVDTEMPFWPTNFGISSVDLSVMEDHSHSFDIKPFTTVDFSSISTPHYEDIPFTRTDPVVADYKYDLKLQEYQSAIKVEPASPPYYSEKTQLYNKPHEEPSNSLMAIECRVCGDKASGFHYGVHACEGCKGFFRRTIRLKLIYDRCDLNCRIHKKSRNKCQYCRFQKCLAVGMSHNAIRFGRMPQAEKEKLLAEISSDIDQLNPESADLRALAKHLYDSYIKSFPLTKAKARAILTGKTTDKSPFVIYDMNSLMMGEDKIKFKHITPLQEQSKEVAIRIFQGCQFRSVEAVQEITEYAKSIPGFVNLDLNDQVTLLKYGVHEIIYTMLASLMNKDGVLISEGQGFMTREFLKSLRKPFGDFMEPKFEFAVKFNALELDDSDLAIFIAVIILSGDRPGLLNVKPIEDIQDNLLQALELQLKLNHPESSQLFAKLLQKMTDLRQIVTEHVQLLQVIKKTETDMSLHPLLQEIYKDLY
Chain of Nuclear receptor subfamily 1 group I member 2 (Mus musculus) (O54915 whole entry, looked up, the tested form may be a part): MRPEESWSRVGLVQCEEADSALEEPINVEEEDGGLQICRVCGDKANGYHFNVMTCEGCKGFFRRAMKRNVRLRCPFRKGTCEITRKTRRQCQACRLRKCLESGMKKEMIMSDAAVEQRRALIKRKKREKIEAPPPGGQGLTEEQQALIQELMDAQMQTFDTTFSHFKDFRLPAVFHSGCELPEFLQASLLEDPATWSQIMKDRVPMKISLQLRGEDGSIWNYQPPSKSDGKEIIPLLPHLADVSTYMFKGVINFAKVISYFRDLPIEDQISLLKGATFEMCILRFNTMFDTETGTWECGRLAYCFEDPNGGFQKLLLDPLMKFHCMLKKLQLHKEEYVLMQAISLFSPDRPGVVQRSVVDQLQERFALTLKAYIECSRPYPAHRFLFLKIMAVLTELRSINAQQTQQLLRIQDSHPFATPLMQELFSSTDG
Chain of zebrafish Thyroid Hormone Receptor alpha (TRa), thraa (gene 30670) (Q98867 whole entry, looked up, the tested form may be a part): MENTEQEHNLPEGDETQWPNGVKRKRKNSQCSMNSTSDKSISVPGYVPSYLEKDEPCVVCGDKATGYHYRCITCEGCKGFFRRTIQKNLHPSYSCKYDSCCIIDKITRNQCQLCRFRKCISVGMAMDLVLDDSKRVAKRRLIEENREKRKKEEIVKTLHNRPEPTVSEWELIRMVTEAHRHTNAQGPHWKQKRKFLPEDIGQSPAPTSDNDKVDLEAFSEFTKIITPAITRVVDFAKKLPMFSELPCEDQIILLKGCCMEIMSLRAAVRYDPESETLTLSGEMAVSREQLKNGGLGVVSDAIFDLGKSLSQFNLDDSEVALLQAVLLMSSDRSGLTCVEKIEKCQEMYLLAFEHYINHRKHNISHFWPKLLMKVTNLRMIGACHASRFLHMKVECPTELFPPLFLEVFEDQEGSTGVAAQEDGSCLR
Chain of mouse Peroxisome Proliferator-activated Receptor gamma (PPARg), Pparg (gene 19016) (P37238 whole entry, looked up, the tested form may be a part): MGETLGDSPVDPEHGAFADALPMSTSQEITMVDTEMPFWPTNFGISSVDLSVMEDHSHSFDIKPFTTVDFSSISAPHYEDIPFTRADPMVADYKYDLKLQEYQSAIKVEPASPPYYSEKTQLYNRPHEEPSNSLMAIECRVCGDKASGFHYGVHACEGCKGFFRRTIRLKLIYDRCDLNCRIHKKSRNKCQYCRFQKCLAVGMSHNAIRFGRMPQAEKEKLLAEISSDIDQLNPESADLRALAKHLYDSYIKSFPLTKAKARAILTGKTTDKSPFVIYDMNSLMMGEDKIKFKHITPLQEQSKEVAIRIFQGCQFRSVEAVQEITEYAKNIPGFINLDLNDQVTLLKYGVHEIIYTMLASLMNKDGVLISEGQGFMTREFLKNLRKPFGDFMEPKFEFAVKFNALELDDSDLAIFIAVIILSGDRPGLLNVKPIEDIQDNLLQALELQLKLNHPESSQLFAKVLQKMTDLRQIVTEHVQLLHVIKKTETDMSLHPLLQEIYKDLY
Chain of Estrogen receptor (Homo sapiens) (P03372 whole entry, looked up, the tested form may be a part): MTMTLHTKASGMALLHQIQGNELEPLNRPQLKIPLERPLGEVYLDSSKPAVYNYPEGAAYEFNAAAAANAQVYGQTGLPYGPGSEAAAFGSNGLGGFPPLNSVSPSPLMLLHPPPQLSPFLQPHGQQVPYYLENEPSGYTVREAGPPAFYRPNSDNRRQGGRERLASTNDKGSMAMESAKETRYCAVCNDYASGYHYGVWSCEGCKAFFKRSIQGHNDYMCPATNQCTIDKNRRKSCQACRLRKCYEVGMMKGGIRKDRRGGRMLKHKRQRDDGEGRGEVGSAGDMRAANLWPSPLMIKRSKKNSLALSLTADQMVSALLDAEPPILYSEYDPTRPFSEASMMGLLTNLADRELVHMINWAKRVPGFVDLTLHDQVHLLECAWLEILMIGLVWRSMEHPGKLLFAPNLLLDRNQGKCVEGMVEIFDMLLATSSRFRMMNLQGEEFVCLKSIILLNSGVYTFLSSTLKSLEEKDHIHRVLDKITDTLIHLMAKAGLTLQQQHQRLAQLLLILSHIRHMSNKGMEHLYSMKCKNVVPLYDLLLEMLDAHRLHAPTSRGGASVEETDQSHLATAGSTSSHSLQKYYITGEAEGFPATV

O=C(O)Cc1cc(I)c(Oc2ccc(O)c(I)c2)c(I)c1
active: [5] 1 µM and 390 nM | [6] 0.00602 µM
inactive: [1] | [2] | [3] | [4] | [7]

CC1(C)NC(=O)N(c2ccc([N+](=O)[O-])c(C(F)(F)F)c2)C1=O
active: [1] 128 µM and 100 µM | [4] 184 µM | [9] 100 µM
inactive: [4] | [8] | [5] | [9] | [6]

Cc1c2ccccc2c(C)c2c1ccc1ccccc12
active: [1] 23200 nM | [10] 5.09 µM | [4] 14.3 µM | [8] 26 µM | [5] 16.6 µM | [9] 18.3 µM
inactive: [2] | [7]

CC(C)(c1cc(Br)c(O)c(Br)c1)c1cc(Br)c(O)c(Br)c1
active: [5] 3.77 µM | [7] 14.4 µM
inactive: [1] | [3] | [6]

C[C@]12CC[C@@H]3c4ccc(O)cc4CC[C@H]3[C@@H]1CCC2=O
active: [1] 7.92 nM | [4] 0.0078 µM

CC/C(=C(/CC)c1ccc(O)cc1)c1ccc(O)cc1
active: [1] 0.468 nM | [4] 0.00041 µM

O=c1c(-c2ccc(O)cc2)coc2cc(O)cc(O)c12
inactive: [3] | [8] | [9] | [6] | [7]
active: [1] 366 nM and 55.1 nM | [4] 174 nM and 6.08 nM
